This note sets out measurements from PubChem BioAssay (NCATS).

Inconclusive results are not listed. Calls of active or inactive are those of the source. Calls follow the shape of the dose curve; as a rule, active = well fitted curve in the direction sought with a large enough effect; inconclusive = small, poorly fitted or top-dose-only effect, or another doubt; inactive = no such curve, though single readings can be large; an effect the other way counts as inactive or inconclusive.

In test [1] the target is Glutathione peroxidase 1 (Homo sapiens) (UniProt P07203). The test is described as follows: Primary qHTS Assay for Inhibitors of Recombinant Selenoprotein Glutathione Peroxidase 1 (GPX1) (AID 1845191). Also: nearly all actives have a fitted effect of over 65% in size. A digest of the protocol:
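GR-coupled assay: compounds preincubated 30 min at room temperature with GPX1, then reaction started with CHP; final 10 nM GPX1, 1 mM GSH, 0.5 mM CHP, 0.5 mM NADPH, 100 nM GR, 0.01% BSA, pH 7.5 Tris buffer. NADPH fluorescence (340/450 nm) read at 0 and 15 min.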
On the technique in general: In qHTS, concentration-response curves come from the screen itself.

For test [2], the target named is Phospholipid hydroperoxide glutathione peroxidase GPX4 (Homo sapiens) (UniProt P36969). The test is described as follows: Primary qHTS Assay for Inhibitors of Recombinant Selenoprotein Glutathione Peroxidase 4 (GPX4) (AID 1845192). Also: nearly all actives have a fitted effect of over 65% in size. Also: potency is read from the fitted curve at half-maximal effect. The method in brief: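 GR-coupled assay: recombinant GPX4 preincubated 30 min with compound at room temperature; final 200 nM GPX4, 1 mM GSH, 0.5 mM cumene hydroperoxide, 0.5 mM NADPH, 100 nM GR, 0.01% BSA, pH 7.5 Tris. NADPH fluorescence (340/450 nm) read at 0 and 15 min.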

Test [3] addresses Luciferin 4-monooxygenase (Photinus pyralis) (UniProt P08659). In words: Primary firefly luciferase (FLuc) qHTS assay for identification of artifact compounds. (AID 1845220). Also: nearly all actives have a fitted effect of over 60% in size. The method in brief:
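Titrated compounds were incubated 15 min at RT, protected from light, with luciferin and ATP at 10 uM; reaction started with 10 nM FLuc, luminescence imaged at 5 min, and concentration-response fitted by Hill equation.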

The subject of test [4] is Nanoluciferase (engineered Oplophorus gracilirostris luciferase). The test is described as follows: Primary Nanoluciferase (NLuc) qHTS assay for identification of artifact compounds. (AID 1845222).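 Also: NLuc secreted into diluted conditioned medium of S16 cells.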 A digest of the protocol: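 qHTS format, against NLuc in S16 cell-conditioned medium. Nano-Glo substrate 1:100 was added after 15 min at room temperature. Luminescence was taken after a further 5 min.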

Test [5] is described as follows: Primary redox qHTS assay for identification of artifact compounds. (AID 1845223). A digest of the protocol:
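Amplex Red (25 uM) and HRP (250 mU/mL) in HBSS, with compounds for 15 min, then 250 uM DTT for 30 min, room temperature, dark. Fluorescence 525/598 nm read; normalized to DMSO and 10 uM DA3003; Hill fit.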

Test [6] in a line: Quantitative High-Throughput drug screen in 47 multiple myeloma cell lines against the NCATS MIPE library collection: FR4_PLB cell viability assay (AID 1918924; also: nearly all actives have a fitted effect of over 35% in size; also: potency is read from the fitted curve at half-maximal effect). A digest of the protocol:
(§1)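 Inhibition of cell viability is measured here. Each line was plated at 500 cells per well, treated with MIPE 4.0 drugs, kept 48 hours at 37C, then assayed for ATP content by CellTiter-Glo luminescence.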

The nature of test [7]: Quantitative High-Throughput drug screen in 47 multiple myeloma cell lines against the NCATS MIPE library collection: AMO1_DSMZ cell viability assay (AID 1918927; also: nearly all actives have a fitted effect of over 30% in size; also: potency is read from the fitted curve at half-maximal effect). The method in brief:
(§2)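 CellTiter-Glo luminescence (ATP) after 48 h compound exposure, 37C/5% CO2; 500 cells/well; MIPE 4.0 approved/investigational drugs pinned in; DMSO = 100%, media only = 0% viability.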

Test [8] can be described thus: Quantitative High-Throughput drug screen in 47 multiple myeloma cell lines against the NCATS MIPE library collection: ARP1_JJKsccF8 cell viability assay (AID 1918928; also: nearly all actives have a fitted effect of over 40% in size; also: potency is read from the fitted curve at half-maximal effect). The method in brief:
(§3)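 ATP readout (CellTiter-Glo), 48 h drug incubation, 37 °C/5% CO2, 500 cells per well; normalisation to DMSO (100%) and media-only (0%) controls.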

Test [9] in a line: Quantitative High-Throughput drug screen in 47 multiple myeloma cell lines against the NCATS MIPE library collection: ARD_JJKsccE7 cell viability assay (AID 1918929; also: potency is read from the fitted curve at half-maximal effect). A digest of the protocol:
as §2

Test [10] can be described thus: Quantitative High-Throughput drug screen in 47 multiple myeloma cell lines against the NCATS MIPE library collection: JIM3_ECACC cell viability assay (AID 1918963; also: nearly all actives have a fitted effect of over 35% in size; also: potency is read from the fitted curve at half-maximal effect). A digest of the protocol:
as §1

Test [11] in a line: Primary fluorescence-based thiol-reactive (MSTI) qHTS assay for identification of artifact compounds. (AID 1845221).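 Also: thiol-reactive compounds lower the probe fluorescence signal; nearly all actives have a fitted effect of over 65% in size.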 A digest of the protocol: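 Reactivity toward the thiol probe MSTI (4 uM) is scored by fluorescence at Ex/Em 525/598 nm after 1 h at room temperature. Acetyl-MSTI and MSTI define the activity scale.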
Test [12] is described as follows: Quantitative High-Throughput drug screen in 47 multiple myeloma cell lines against the NCATS MIPE library collection: Delta47_JCRB cell viability assay (AID 1918925; also: potency is read from the fitted curve at half-maximal effect; nearly all actives have a fitted effect of over 45% in size). A digest of the protocol:
as §2

A short description of test [13]: Quantitative High-Throughput drug screen in 47 multiple myeloma cell lines against the NCATS MIPE library collection: EJM_DSMZ cell viability assay (AID 1918926; also: nearly all actives have a fitted effect of over 30% in size; also: potency is read from the fitted curve at half-maximal effect). A digest of the protocol: as §2
A short description of test [14]: Quantitative High-Throughput drug screen in 47 multiple myeloma cell lines against the NCATS MIPE library collection: Karpas620_DSMZ cell viability assay (AID 1918959). Also: nearly all actives have a fitted effect of over 30% in size. Also: potency is read from the fitted curve at half-maximal effect. A digest of the protocol:
as §1

Test [15] is described as follows: Quantitative High-Throughput drug screen in 47 multiple myeloma cell lines against the NCATS MIPE library collection: KMM1_JCRB cell viability assay (AID 1918960). Also: nearly all actives have a fitted effect of over 30% in size. Also: potency is read from the fitted curve at half-maximal effect. A digest of the protocol:
as §3

The target of test [16] is Metallo-beta-lactamase type 2 (Klebsiella pneumoniae) (UniProt C7C422). In words: qHTS to identify inhibitors of the New Delhi Metallo-beta-lactamase (NDM): assay validation screen against the NCATS LOPAC Collection (AID 1794843). The method in brief:
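Absorbance at 485 nm from nitrocefin turnover (50 uM solution added), read at plateau, gives the read-out. Compounds in DMSO were incubated first with 2 nM final NDM-1 in pH 7.0 HEPES buffer containing 1 uM ZnSO4 and 0.01% Tween20.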

Test [17] can be described thus: Quantitative High-Throughput drug screen in 47 multiple myeloma cell lines against the NCATS MIPE library collection: KHM11_PLB cell viability assay (AID 1918962). Also: nearly all actives have a fitted effect of over 35% in size. Also: potency is read from the fitted curve at half-maximal effect. The method in brief: as §1
Test [18] is described as follows: Quantitative High-Throughput drug screen in 47 multiple myeloma cell lines against the NCATS MIPE library collection: Karpas417_ECACC cell viability assay (AID 1918961). To be noted: Karpas417 myeloma viability, CellTiter-Glo ATP luminescence, 48 h; viability (% of DMSO): at 45.8 µM (top of the series) unless noted. The method in brief:
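qHTS of the MIPE 4.0 collection: 500 myeloma cells/well, 48 h drug exposure at 37C in 5% CO2, then CellTiter-Glo for 5 min at room temperature before luminescence reading.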

Chain of Glutathione peroxidase 1 (Homo sapiens) (P07203 whole entry, looked up): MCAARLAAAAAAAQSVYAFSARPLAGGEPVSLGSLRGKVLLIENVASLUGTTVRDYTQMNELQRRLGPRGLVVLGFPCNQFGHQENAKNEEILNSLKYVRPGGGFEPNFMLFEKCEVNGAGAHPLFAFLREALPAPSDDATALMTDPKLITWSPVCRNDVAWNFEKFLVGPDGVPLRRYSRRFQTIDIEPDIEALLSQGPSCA
Chain of Metallo-beta-lactamase type 2 (Klebsiella pneumoniae) (C7C422 whole entry, looked up): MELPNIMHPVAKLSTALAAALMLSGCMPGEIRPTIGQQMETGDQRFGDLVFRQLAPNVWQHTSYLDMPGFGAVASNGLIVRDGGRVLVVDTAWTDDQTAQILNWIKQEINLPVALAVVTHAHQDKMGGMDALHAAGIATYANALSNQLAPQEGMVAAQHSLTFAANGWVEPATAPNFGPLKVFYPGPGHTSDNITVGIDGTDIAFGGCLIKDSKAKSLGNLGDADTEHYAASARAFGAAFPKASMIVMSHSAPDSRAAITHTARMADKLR
Chain of Phospholipid hydroperoxide glutathione peroxidase GPX4 (Homo sapiens) (P36969 whole entry, looked up): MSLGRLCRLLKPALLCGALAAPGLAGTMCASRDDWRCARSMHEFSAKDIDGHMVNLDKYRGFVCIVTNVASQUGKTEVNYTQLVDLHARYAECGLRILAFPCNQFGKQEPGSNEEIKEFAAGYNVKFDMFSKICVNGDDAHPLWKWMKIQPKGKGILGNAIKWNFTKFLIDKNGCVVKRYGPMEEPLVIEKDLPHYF

As to `CCOc1ccn(-c2ccc(F)cc2)c(=O)c1C(=O)Nc1ccc(Oc2ccnc(N)c2Cl)c(F)c1`, the Potency result in test [1], in [2], in test [3] and in test [10] was “inactive” each time. In addition, the outcome in [4] and in test [5] was inactive. In addition, the Potency in [6] was 18.7 µM (active); in test [7] it was 18.7 µM (active); in [8] it was 14.8 µM (active); in [9], 18.7 µM (active).
As for `O=C(Nc1cccnc1)N1CCC(Cc2cccc(Oc3ccc(C(F)(F)F)cn3)c2)CC1`, the Potency entry in test [1], in [2] and in test [11] was “inactive” throughout. Moreover, the molecule was called inactive in test [4] and in test [5]. The Potency in test [6] was 16.6 µM (active); in test [12], 9.35 µM (active); in test [13] it was 18.7 µM (active); in test [7], 9.35 µM (active); in test [9], 11.8 µM (active); in test [14], 14.8 µM (active). Besides, the Potency in test [15] is 7.43 µM (active).
Regarding `C[C@H](NC(=O)Cc1cc(F)cc(F)c1)C(=O)N[C@@H]1C(=O)N(C)c2ccccc2-c2ccccc21`, the Potency result in test [1], in test [2], in test [11], in test [14] and in test [15] was “inactive” throughout. The outcome in [4] and in [5] was inactive. Besides, the Potency in test [12] was 7.43 µM (active); in test [10] it was 18.7 µM (active).
Regarding `CC(C)c1onc(-c2c(Cl)cccc2Cl)c1COc1ccc(/C=C/c2cccc(C(=O)O)c2)c(Cl)c1`, in test [1], the Potency entry was “inactive”.
With `CS(=O)(=O)c1ccc(C(=O)Nc2ccc(Cl)c(-c3ccccn3)c2)c(Cl)c1`, the Potency result in test [1], in test [2], in [3], in [6], in [13] and in test [8] was “inactive” each time. For the same molecule, the Potency result in [9] and in test [14] was “inactive” throughout. The molecule was called inactive in test [4] and in [5].
For the molecule `C/C(=C\C(=O)Nc1ccccc1C(=O)O)c1ccc2ccccc2c1`, the Potency entry in [1] is “inactive”. Further, in test [2], the Potency was 18 µM (active).
Consider `O=C(O)COCCN1CCN(C(c2ccccc2)c2ccc(Cl)cc2)CC1` (stereo not given), for which the outcome in [16] was inactive. The Potency entry in [1], in test [2], in test [6], in test [9], in [14] and in test [15] was “inactive” throughout. For the same molecule, in test [17], the Potency is 7.43 µM (active).
Take `CC(C)NCC(O)COc1ccc(COCCOC(C)C)cc1` (stereo not given): the result in [16] was inactive. Further, the Potency entry in test [1], in test [2], in [8], in test [14], in test [15] and in test [17] was “inactive” in each case. Also, in [10], the Potency result is “inactive”.
With `COc1ccc(CCN2CCN(CCCc3ccccc3)CC2)cc1OC`, the Potency entry in test [1], in [2], in test [11], in test [6], in test [8] and in [10] was “inactive” throughout. In addition, the outcome in test [4] and in test [5] was inactive. Also, in test [9], the Potency was 13.2 µM (active).
On to `Clc1cccc(Cl)c1NC1=NCCN1`, for which the molecule was called inactive in test [16]. In addition, the Potency result in [1], in test [2], in test [7], in test [8], in [14] and in [17] was “inactive” throughout. The Potency result in test [10] is “inactive”.
In the case of `CC(C)(N)C(=O)N[C@H](COCc1ccccc1)C(=O)N1CCC2(CC1)CN(S(C)(=O)=O)c1ccccc12`, the Potency entry in test [1], in test [2], in test [11], in test [7], in [9] and in [14] was “inactive” in each case. Also, the Potency result in [15] and in test [18] was “inactive” throughout. Also, the molecule was called inactive in test [4] and in test [5]. The Potency in [6] is 16.6 µM (active); in test [17], 18.7 µM (active); in test [10], 7.43 µM (active).
As to `CC(C[N+](C)(C)C)OC(N)=O` (stereo not given), the molecule was called inactive in test [16]. The Potency result in [1], in test [2], in test [13], in test [7], in [9] and in [14] was “inactive” throughout. The Potency entry in test [15] and in test [17] was “inactive” each time. Further, the Potency in test [10] was 0.0083 µM (active).
